Source: PubChem BioAssay (EPA / NIEHS)
Calls of active or inactive are those of the source. The calls were made as follows: active = hit-call score of the fitted dose curve at least 0.9, where 1 is the maximum; inactive = score below 0.9.

Tested on: not listed separately
Test: ATG_Oct_MLP_CIS: Attagene CIS-FACTORIAL HepG2 Assay for human Octamer-Binding Transcription Factor (Oct) (AID 2282993)
Details: HepG2 Attagene cis-factorial Oct reporter, mRNA; actives raise or lower the signal
In short: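 After 24 h compound exposure, transfected HepG2 cells were lysed for total RNA; reporter-specific cDNA was PCR-amplified, fluorescently labelled and sized by capillary electrophoresis. Bidirectional curve fitting used DMSO as baseline.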

Structure (SMILES) | outcome | AC50
CCc1cnc(C2=NC(C)(C(C)C)C(=O)N2)c(C(=O)O)c1 (stereo not given) | inactive | –
CSc1nnc(C(C)(C)C)c(=O)n1N | inactive | –
CC(C)[C@H](C(=O)O[C@H](C#N)c1cccc(Oc2ccccc2)c1)c1ccc(Cl)cc1 | inactive | –
S=C1NCCN1 | inactive | –
O=c1ccc(=O)[nH][nH]1 | inactive | –
COP(=O)(NC(C)=O)SC (stereo not given) | inactive | –
CCOP(=S)(OCC)Oc1cc(C)nc(C(C)C)n1 | inactive | –
CCOC(=O)CC(SP(=O)(OC)OC)C(=O)OCC (stereo not given) | inactive | –
CC(Oc1cccc(Cl)c1)C(=O)O (stereo not given) | inactive | –
CCOP(=S)(OCC)SCCSCC | inactive | –
CSc1nc(NC(C)C)nc(NC(C)C)n1 | inactive | –
CCC(CC)Nc1c([N+](=O)[O-])cc(C)c(C)c1[N+](=O)[O-] | inactive | –
CON=C(C(=O)OC)c1ccccc1CON=C(C)c1cccc(C(F)(F)F)c1 | – | 13.5 µM (active)
CNC(=O)Oc1cccc2c1OC(C)(C)O2 | – | 38.5 µM (active)
CN(C)NC(=O)CCC(=O)O | inactive | –
Cc1cc(C2CC2)nc(Nc2ccccc2)n1 | – | 15.7 µM (active)
C#CC(C)(C)NC(=O)c1cc(Cl)cc(Cl)c1 | – | 30.6 µM (active)
CC(=NC#N)N(C)Cc1ccc(Cl)nc1 | inactive | –

Structure (SMILES) | outcome | AC50
CCOP(=S)(OCC)Oc1ccc([N+](=O)[O-])cc1 | – | 50 µM (active)
O=C(O)c1cc(Oc2ccc(C(F)(F)F)cc2Cl)ccc1[N+](=O)[O-] | inactive | –
CCCOc1nn(C(=O)NS(=O)(=O)c2ccccc2C(=O)OC)c(=O)n1C | inactive | –
CCOP(=O)(SC(C)CC)N1CCSC1=O (stereo not given) | inactive | –
COP(=O)(OC)SCn1c(=O)oc2cc(Cl)cnc21 | inactive | –
CCCSP(=O)(OCC)Oc1ccc(Br)cc1Cl (stereo not given) | – | 2.03 µM (active)
CCc1cccc(CC)c1N(COC)C(=O)CCl | – | 3.21 µM (active)
FC(F)C(F)(F)OCC(Cn1cncn1)c1ccc(Cl)cc1Cl (stereo not given) | – | 46.5 µM (active)
C[Si](Cn1cncn1)(c1ccc(F)cc1)c1ccc(F)cc1 | – | 39.1 µM (active)
CNc1cnn(-c2cccc(C(F)(F)F)c2)c(=O)c1Cl | – | 13.7 µM (active)
CN(C)C(=O)Nc1cccc(C(F)(F)F)c1 | inactive | –
CC(C)N(C(=O)SCC(Cl)=C(Cl)Cl)C(C)C | – | 24.7 µM (active)
CCNc1nc(Cl)nc(NC(C)(C)C#N)n1 | inactive | –
CC[C@H](C)[C@H]1O[C@]2(C=C[C@@H]1C)C[C@@H]1C[C@@H](C/C=C(\C)[C@@H](O[C@H]3C[C@H](OC)[C@@H](O[C@H]4C[C@H](OC)[C@@H](NC)[C@H](C)O4)[C@H](C)O3)[C@@H](C)/C=C/C=C3\CO[C@@H]4[C@H](O)C(C)=C[C@@H](C(=O)O1)[C@]34O)O2 | inactive | –
C[N+]1(C)CCCCC1 | inactive | –
CCOP(=O)(OCC)Oc1cc(C)nc(C(C)C)n1 | inactive | –
CCCCOC(=O)c1ccccc1C(=O)O | inactive | –
CC(C1CC1)C(O)(Cn1cncn1)c1ccc(Cl)cc1 (stereo not given) | inactive | –

Biological target: Cellular tumor antigen p53 (Homo sapiens) (UniProt P04637)
Test: ATG_p53_CIS: Attagene CIS-FACTORIAL HepG2 Assay for human p53 Transcription Factor (AID 2282994)
Details: HepG2 p53 cis-element reporter, Attagene mRNA; actives raise or lower the signal
In short: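 Read-out: reporter mRNA by RT-PCR plus capillary electrophoresis with fluorescence detection. Human HepG2 liver cells carried transfected multi-reporter cis-element constructs, dosed 24 h. Gain or loss of signal fitted bidirectionally against DMSO control.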

Chain of Cellular tumor antigen p53 (Homo sapiens) (P04637 whole entry, looked up): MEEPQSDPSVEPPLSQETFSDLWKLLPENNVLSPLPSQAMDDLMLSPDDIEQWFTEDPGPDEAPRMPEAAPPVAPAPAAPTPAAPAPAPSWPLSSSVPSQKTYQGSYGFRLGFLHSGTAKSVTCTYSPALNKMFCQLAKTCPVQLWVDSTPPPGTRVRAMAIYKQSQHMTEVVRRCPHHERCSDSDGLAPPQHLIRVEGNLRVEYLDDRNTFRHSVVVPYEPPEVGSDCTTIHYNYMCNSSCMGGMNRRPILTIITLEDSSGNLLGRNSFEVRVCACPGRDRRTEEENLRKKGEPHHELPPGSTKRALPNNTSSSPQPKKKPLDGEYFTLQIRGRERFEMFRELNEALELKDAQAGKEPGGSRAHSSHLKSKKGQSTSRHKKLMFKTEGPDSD

Structure (SMILES) | outcome
CSc1nnc(C(C)(C)C)c(=O)n1N | inactive
CC(Oc1cccc(Cl)c1)C(=O)O (stereo not given) | inactive
CCOP(=S)(OCC)SCCSCC | inactive
Cc1cc(C2CC2)nc(Nc2ccccc2)n1 | inactive
C#CC(C)(C)NC(=O)c1cc(Cl)cc(Cl)c1 | inactive
C[Si](Cn1cncn1)(c1ccc(F)cc1)c1ccc(F)cc1 | inactive
CC[C@H](C)[C@H]1O[C@]2(C=C[C@@H]1C)C[C@@H]1C[C@@H](C/C=C(\C)[C@@H](O[C@H]3C[C@H](OC)[C@@H](O[C@H]4C[C@H](OC)[C@@H](NC)[C@H](C)O4)[C@H](C)O3)[C@@H](C)/C=C/C=C3\CO[C@@H]4[C@H](O)C(C)=C[C@@H](C(=O)O1)[C@]34O)O2 | inactive
CC(C1CC1)C(O)(Cn1cncn1)c1ccc(Cl)cc1 (stereo not given) | inactive

Read-out: not listed separately
Test: BSK_3C_TissueFactor: BioMAP Diversity Plus: 3C Assay for Tissue Factor Biomarker Activity (AID 2282997)
Details: BioMAP 3C HUVEC, tissue factor biomarker readout; actives raise or lower the signal
In short: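 Tissue Factor measured by ELISA, 24 h after treatment of primary HUVEC in the BioMAP 3C setting.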

Structure (SMILES) | outcome | AC50
CCc1cnc(C2=NC(C)(C(C)C)C(=O)N2)c(C(=O)O)c1 (stereo not given) | inactive | –
CSc1nnc(C(C)(C)C)c(=O)n1N | inactive | –
CC(C)[C@H](C(=O)O[C@H](C#N)c1cccc(Oc2ccccc2)c1)c1ccc(Cl)cc1 | inactive | –
S=C1NCCN1 | inactive | –
O=c1ccc(=O)[nH][nH]1 | inactive | –
COP(=O)(NC(C)=O)SC (stereo not given) | inactive | –
CCOP(=S)(OCC)Oc1cc(C)nc(C(C)C)n1 | inactive | –
CCOC(=O)CC(SP(=O)(OC)OC)C(=O)OCC (stereo not given) | inactive | –
CC(Oc1cccc(Cl)c1)C(=O)O (stereo not given) | inactive | –
CCOP(=S)(OCC)SCCSCC | inactive | –
CSc1nc(NC(C)C)nc(NC(C)C)n1 | inactive | –
CCC(CC)Nc1c([N+](=O)[O-])cc(C)c(C)c1[N+](=O)[O-] | inactive | –
CON=C(C(=O)OC)c1ccccc1CON=C(C)c1cccc(C(F)(F)F)c1 | inactive | –
CNC(=O)Oc1cccc2c1OC(C)(C)O2 | inactive | –
CN(C)NC(=O)CCC(=O)O | inactive | –
Cc1cc(C2CC2)nc(Nc2ccccc2)n1 | inactive | –
C#CC(C)(C)NC(=O)c1cc(Cl)cc(Cl)c1 | inactive | –
CC(=NC#N)N(C)Cc1ccc(Cl)nc1 | inactive | –

Structure (SMILES) | outcome | AC50
CCOP(=S)(OCC)Oc1ccc([N+](=O)[O-])cc1 | inactive | –
O=C(O)c1cc(Oc2ccc(C(F)(F)F)cc2Cl)ccc1[N+](=O)[O-] | inactive | –
CCCOc1nn(C(=O)NS(=O)(=O)c2ccccc2C(=O)OC)c(=O)n1C | inactive | –
CCOP(=O)(SC(C)CC)N1CCSC1=O (stereo not given) | inactive | –
COP(=O)(OC)SCn1c(=O)oc2cc(Cl)cnc21 | inactive | –
CCCSP(=O)(OCC)Oc1ccc(Br)cc1Cl (stereo not given) | inactive | –
CCc1cccc(CC)c1N(COC)C(=O)CCl | inactive | –
FC(F)C(F)(F)OCC(Cn1cncn1)c1ccc(Cl)cc1Cl (stereo not given) | inactive | –
C[Si](Cn1cncn1)(c1ccc(F)cc1)c1ccc(F)cc1 | inactive | –
CNc1cnn(-c2cccc(C(F)(F)F)c2)c(=O)c1Cl | inactive | –
CN(C)C(=O)Nc1cccc(C(F)(F)F)c1 | inactive | –
CC(C)N(C(=O)SCC(Cl)=C(Cl)Cl)C(C)C | – | 32.9 µM (active)
CCNc1nc(Cl)nc(NC(C)(C)C#N)n1 | inactive | –
CC[C@H](C)[C@H]1O[C@]2(C=C[C@@H]1C)C[C@@H]1C[C@@H](C/C=C(\C)[C@@H](O[C@H]3C[C@H](OC)[C@@H](O[C@H]4C[C@H](OC)[C@@H](NC)[C@H](C)O4)[C@H](C)O3)[C@@H](C)/C=C/C=C3\CO[C@@H]4[C@H](O)C(C)=C[C@@H](C(=O)O1)[C@]34O)O2 | inactive | –
C[N+]1(C)CCCCC1 | inactive | –
CCOP(=O)(OCC)Oc1cc(C)nc(C(C)C)n1 | inactive | –
CCCCOC(=O)c1ccccc1C(=O)O | inactive | –
CC(C1CC1)C(O)(Cn1cncn1)c1ccc(Cl)cc1 (stereo not given) | inactive | –
